Measurements reported in PubChem BioAssay (Tox21).
Where “and” joins values, the source holds several entries; their conditions need not be identical. Equal values may be shown once. Results filed as inconclusive are left out. Entries that show only a call come without a potency. Where a structure was tested more than once in an assay, its records may differ in their call. Calls of active or inactive are those of the source. Unless noted, calls follow the shape of the full dose curve. Starred links: 1 amine or outer side, 2 acyl side, 3 side chain; linkers in the order of their positions; H or OH if unused. Positions of bridges follow the written chain, without caps; N, C: chain ends. Non-standard residues stand in square brackets, D forms with d. Residues, ends and D or L forms follow the SMILES beside them. Chains are numbered I, II in the order given. Actinocin(9to1) = Cc1c2oc3c(C)ccc(C(=O)[*:1])c3nc-2c(C(=O)[*:2])c(N)c1=O; NMeV = CN[C@H](C(=O)O)C(C)C; Sar = CNCC(=O)O

Columns and labels:
[1] = qHTS assay to identify small molecule antagonists of the sonic hedgehog signaling (Shh) pathway (AID 1259369); also: nearly all actives have a fitted effect of over 45% in size; also: potency is read from the fitted curve at half-maximal effect
Procedure, shortened: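 For antagonist detection, the reporter line received test compounds together with conditioned medium, incubated 24hr at 37 C, 5% CO2, then luminescence was recorded following 30min room-temperature luciferase reagent incubation.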

[2] = target: Estrogen receptor beta (Homo sapiens) (UniProt Q92731); experiment: qHTS assay to identify small molecule agonists of the estrogen receptor beta (ER-beta) signaling pathway (AID 1259377; active = well fitted activation curve with a large enough effect in the signal ratio in the repeat runs, not every such curve was filed as active; the % refers to the signal ratio)
Chain of Estrogen receptor beta (Homo sapiens) (Q92731 whole entry, looked up): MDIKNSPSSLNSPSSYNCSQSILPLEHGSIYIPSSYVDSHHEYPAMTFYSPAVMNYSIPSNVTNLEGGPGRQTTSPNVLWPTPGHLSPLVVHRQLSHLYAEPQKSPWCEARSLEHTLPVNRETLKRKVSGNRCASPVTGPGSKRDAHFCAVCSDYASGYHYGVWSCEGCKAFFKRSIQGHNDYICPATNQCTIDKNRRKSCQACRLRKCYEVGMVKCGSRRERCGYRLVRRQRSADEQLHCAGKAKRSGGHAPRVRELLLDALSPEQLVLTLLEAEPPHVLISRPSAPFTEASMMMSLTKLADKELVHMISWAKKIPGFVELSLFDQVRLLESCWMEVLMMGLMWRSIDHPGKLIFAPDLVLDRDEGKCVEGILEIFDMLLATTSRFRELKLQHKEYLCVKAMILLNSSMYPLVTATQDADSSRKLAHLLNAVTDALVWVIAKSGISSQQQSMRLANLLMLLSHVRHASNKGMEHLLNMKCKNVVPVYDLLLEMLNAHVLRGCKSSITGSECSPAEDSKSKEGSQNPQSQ
Procedure, shortened: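 ER-beta-UAS-bla HEK293T cells in medium with 2% charcoal-stripped FBS were exposed to compounds for 16 h at 37C. Beta-lactamase reporter activity was read as fluorescence after 2 h with LiveBLAzer B/G FRET substrate at room temperature.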

[3] = target: Estrogen receptor beta (Homo sapiens) (UniProt Q92731); experiment: qHTS assay to identify small molecule antagonists of the estrogen receptor beta (ER-beta) signaling pathway (AID 1259378; active = well fitted inhibition curve with a large enough effect in the signal ratio in the repeat runs, not every such curve was filed as active; the % refers to the signal ratio; also: potency is read from the fitted curve at half-maximal effect)
Procedure, shortened: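 ER-beta-UAS-bla HEK293T (GripTite) cells in 2% charcoal-stripped FBS medium were preincubated 6 hr at 37C, dosed with compound, then stimulated with 1 nM E2 (final) for 16 hr; beta-lactamase reporter read by B/G FRET fluorescence after 2 hr substrate loading.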

[4] = qHTS assay to identify small molecule agonists of the androgen receptor (AR) signaling pathway in the presence of an antagonist - cell viability counter screen (AID 1259379; active = well fitted curve in the direction sought with a large enough effect in the repeat runs; an effect the other way counts as inactive or inconclusive; also: nearly all actives have a fitted effect of over 25% in size; also: potency is read from the fitted curve at half-maximal effect)
Procedure, shortened: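 Seed MDA-kb2 at 3,000 cells/well; incubate 5 hr, 37C, 0% CO2. Add nilutamide to 3.0uM final, then pin compounds at 15 concentrations. Incubate 16 hr. Add CellTiter-Fluor at 15 hr, read fluorescence after 1 hr.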

[5] = qHTS assay to identify small molecule agonists of the estrogen receptor beta (ER-beta) signaling pathway - cell viability counter screen (AID 1259380; active = well fitted curve in the direction sought with a large enough effect in the repeat runs; an effect the other way counts as inactive or inconclusive; also: nearly all actives have a fitted effect of over 30% in size; also: potency is read from the fitted curve at half-maximal effect)
Procedure, shortened: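 CellTiter-Glo read, 30 min RT, same wells as bla assay; cells ER-beta-UAS-bla HEK293T; 16 hr compound, 37C; medium 2% charcoal-stripped FBS.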

[6] = target: Androgen receptor (Homo sapiens) (UniProt P10275); experiment: qHTS assay to identify small molecule agonists of the androgen receptor (AR) signaling pathway in the presence of an antagonist (AID 1259381); also: nearly all actives have a fitted effect of over 15% in size
Chain of Androgen receptor (Homo sapiens) (P10275 whole entry, looked up): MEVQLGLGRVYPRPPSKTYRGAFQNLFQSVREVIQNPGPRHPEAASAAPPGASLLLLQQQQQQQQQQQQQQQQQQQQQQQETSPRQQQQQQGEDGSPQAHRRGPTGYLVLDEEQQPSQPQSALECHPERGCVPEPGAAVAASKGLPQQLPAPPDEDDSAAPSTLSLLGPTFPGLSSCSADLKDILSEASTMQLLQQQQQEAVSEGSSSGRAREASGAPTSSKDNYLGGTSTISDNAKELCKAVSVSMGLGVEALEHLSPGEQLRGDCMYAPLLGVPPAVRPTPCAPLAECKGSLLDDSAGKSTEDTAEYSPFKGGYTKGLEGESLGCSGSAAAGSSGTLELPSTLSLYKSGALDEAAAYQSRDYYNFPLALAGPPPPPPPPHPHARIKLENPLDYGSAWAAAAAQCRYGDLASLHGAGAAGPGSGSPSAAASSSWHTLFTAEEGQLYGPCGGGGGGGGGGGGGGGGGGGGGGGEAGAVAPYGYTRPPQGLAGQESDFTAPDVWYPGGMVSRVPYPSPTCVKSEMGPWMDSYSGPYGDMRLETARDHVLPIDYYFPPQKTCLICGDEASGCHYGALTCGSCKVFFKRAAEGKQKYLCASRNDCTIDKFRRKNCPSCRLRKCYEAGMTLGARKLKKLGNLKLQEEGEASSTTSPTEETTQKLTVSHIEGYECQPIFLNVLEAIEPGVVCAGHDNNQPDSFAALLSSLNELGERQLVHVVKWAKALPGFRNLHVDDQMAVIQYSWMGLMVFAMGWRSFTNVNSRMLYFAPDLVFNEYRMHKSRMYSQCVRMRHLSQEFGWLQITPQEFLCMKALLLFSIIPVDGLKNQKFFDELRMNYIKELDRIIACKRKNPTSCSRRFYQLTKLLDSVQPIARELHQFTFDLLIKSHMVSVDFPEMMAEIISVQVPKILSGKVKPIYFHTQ
Procedure, shortened: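 Test compounds at 15 concentrations were incubated for 16hr with MDA-kb2 reporter cells in presence of 3.0uM nilutamide (final). Signal: ONE-Glo luciferase luminescence.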

[7] = qHTS assay to identify small molecule antagonists of the estrogen receptor beta (ER-beta) signaling pathway - cell viability counter screen (AID 1259382; active = well fitted curve in the direction sought with a large enough effect in the repeat runs; an effect the other way counts as inactive or inconclusive; also: nearly all actives have a fitted effect of over 55% in size; also: potency is read from the fitted curve at half-maximal effect)
Procedure, shortened: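 In this multiplexed counter screen, cells were seeded at 2,000 per well in medium with 2% charcoal-stripped FBS and incubated 6 hr before compound and 1nM final E2 were added. Sixteen hours later, ATP-based luminescence reported viability.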

[8] = target: Estrogen receptor (Homo sapiens) (UniProt P03372); experiment: qHTS assay to identify small molecule agonists of the estrogen receptor alpha (ER-alpha) signaling pathway in the presence of an antagonist (AID 1259383); also: top concentration of the series differs between compounds; nearly all actives have a fitted effect of over 15% in size
Chain of Estrogen receptor (Homo sapiens) (P03372 whole entry, looked up): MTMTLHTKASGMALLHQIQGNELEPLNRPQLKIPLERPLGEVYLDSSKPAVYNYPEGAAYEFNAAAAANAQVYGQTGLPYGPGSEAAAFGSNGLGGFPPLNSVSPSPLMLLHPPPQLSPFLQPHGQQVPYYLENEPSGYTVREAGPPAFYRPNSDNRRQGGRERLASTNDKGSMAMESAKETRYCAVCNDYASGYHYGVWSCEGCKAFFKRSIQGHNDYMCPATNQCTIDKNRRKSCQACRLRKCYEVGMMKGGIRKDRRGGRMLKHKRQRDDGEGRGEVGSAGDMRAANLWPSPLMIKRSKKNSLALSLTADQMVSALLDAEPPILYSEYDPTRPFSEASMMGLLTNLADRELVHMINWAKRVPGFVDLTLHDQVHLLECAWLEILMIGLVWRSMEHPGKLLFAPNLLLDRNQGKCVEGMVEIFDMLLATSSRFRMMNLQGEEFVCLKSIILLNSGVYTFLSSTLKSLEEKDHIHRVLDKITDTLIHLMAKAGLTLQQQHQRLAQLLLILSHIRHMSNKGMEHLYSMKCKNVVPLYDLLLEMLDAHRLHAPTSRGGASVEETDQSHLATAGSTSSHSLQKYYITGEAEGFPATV
Procedure, shortened: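 Stably transfected VM7Luc4E2 reporter cells, kept 5 days in charcoal-stripped serum, received ICI-182,780 at 10.0nM final before compound addition. Following 22hr incubation at 37C and 5% CO2, luciferase signal was read by luminescence.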

[9] = qHTS assay to identify small molecule agonists of the estrogen receptor alpha (ER-alpha) signaling pathway in the presence of an antagonist - cell viability counter screen (AID 1259386; active = well fitted curve in the direction sought with a large enough effect in the repeat runs; an effect the other way counts as inactive or inconclusive;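 also: cells exposed to compounds for 22 h at 37 °C before the viability read; nearly all actives have a fitted effect of over 30% in size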; also: potency is read from the fitted curve at half-maximal effect)
Procedure, shortened: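 Viability counter screen using VM7Luc4E2 (full-length ER-alpha, four ERE-luciferase). The cells were treated with compounds alongside ICI-182,780 10.0nM for 22hr, and live-cell protease fluorescence was quantified with CellTiter-Fluor.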

[10] = target: Progesterone receptor (Homo sapiens) (UniProt P06401); experiment: qHTS assay to identify small molecule agonists of the progesterone receptor (PR) signaling pathway (AID 1346784); also: nearly all actives have a fitted effect of over 30% in size
Chain of Progesterone receptor (Homo sapiens) (P06401 whole entry, looked up): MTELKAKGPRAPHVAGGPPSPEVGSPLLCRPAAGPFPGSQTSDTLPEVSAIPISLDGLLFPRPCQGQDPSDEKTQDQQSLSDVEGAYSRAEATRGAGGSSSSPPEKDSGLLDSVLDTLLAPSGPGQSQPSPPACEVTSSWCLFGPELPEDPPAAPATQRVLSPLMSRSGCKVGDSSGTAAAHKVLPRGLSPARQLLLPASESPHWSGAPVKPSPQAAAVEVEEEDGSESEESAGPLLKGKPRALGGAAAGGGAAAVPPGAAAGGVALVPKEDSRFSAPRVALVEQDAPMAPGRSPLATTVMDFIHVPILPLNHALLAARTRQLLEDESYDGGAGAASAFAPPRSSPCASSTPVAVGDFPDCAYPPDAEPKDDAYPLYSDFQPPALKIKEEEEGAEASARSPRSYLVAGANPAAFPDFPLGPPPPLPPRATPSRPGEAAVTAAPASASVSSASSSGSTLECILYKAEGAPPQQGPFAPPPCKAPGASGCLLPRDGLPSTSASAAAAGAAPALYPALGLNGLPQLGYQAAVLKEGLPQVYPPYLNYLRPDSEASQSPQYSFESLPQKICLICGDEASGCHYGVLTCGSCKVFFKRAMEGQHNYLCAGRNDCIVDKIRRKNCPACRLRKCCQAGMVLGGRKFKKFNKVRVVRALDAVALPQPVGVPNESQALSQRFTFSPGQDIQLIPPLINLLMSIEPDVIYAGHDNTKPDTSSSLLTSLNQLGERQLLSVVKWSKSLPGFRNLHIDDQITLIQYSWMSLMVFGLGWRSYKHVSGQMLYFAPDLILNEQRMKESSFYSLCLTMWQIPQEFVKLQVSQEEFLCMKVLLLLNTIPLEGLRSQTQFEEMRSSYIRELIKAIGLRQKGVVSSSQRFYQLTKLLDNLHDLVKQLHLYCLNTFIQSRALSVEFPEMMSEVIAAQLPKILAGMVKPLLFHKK
Procedure, shortened: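 PR-UAS-bla HEK 293T cells (beta-lactamase reporter under UAS) in 2% charcoal-stripped FBS, dosed with 23 nL compound after 6 hr, incubated 16hr at 37C. LiveBLAzer B/G FRET substrate added, fluorescence read after 2 hours.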

[11] = qHTS assay to identify small molecule antagonists of the TGF-beta/Smad signaling pathway - cell viability counter screen (AID 1346824; active = well fitted curve in the direction sought with a large enough effect in the repeat runs; an effect the other way counts as inactive or inconclusive; also: nearly all actives have a fitted effect of over 50% in size)
Procedure, shortened: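 SBE-bla HEK 293T cells were plated overnight at 37 C, then given compounds in DMSO plus TGF-beta1 (added as 0.25 ng/mL solution) for 5 hr. After the bla read, CellTiter-Glo was added to the same wells and luminescence read after 30 min at room temperature.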

[12] = qHTS assay to identify small molecule agonists of the TGF-beta/Smad signaling pathway - cell viability counter screen (AID 1346829; active = well fitted curve in the direction sought with a large enough effect in the repeat runs; an effect the other way counts as inactive or inconclusive; also: top concentration of the series differs between compounds; nearly all actives have a fitted effect of over 45% in size)
Procedure, shortened: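 Cytotoxicity counter screen: CellTiter-Glo luminescence (30 min, room temperature) measured in the SBE-bla HEK 293T reporter wells after 5 hr compound treatment at 37 C and the 2 hr substrate step.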

[13] = qHTS assay to identify small molecule agonists of the TGF-beta/Smad signaling pathway (AID 1346859; active = well fitted activation curve with a large enough effect in the signal ratio in the repeat runs, not every such curve was filed as active; the % refers to the signal ratio; also: series mostly up to about 77 µM)
Procedure, shortened: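 SBE-bla HEK293T cells plated overnight, then compound exposure for 5 h at 37 C. Beta-lactamase reporter read with LiveBLAzer B/G FRET substrate after 2 h at room temperature, fluorescence at 405 nm excitation, 460/530 nm emission.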

[14] = target: Thyrotropin-releasing hormone receptor (Homo sapiens) (UniProt P34981); experiment: qHTS assay to identify small molecule antagonists of the thyrotropin-releasing hormone receptor (TRHR) signaling pathway (AID 1346877; active = well fitted inhibition curve with a large enough effect in the repeat runs, not every such curve was filed as active; also: series mostly up to about 51 µM)
Chain of Thyrotropin-releasing hormone receptor (Homo sapiens) (P34981 whole entry, looked up): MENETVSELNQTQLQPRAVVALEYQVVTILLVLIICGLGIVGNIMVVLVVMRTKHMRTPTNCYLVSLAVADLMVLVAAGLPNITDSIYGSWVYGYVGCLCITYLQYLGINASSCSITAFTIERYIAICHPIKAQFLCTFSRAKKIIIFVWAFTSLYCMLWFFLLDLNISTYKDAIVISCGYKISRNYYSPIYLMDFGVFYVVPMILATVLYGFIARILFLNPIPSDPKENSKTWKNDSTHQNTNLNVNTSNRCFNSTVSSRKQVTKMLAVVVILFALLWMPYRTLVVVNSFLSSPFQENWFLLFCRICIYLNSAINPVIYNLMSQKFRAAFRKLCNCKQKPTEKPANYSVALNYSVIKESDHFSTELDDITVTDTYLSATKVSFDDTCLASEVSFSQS
Procedure, shortened: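 Following an 18 h incubation at 37 °C and a 2 h calcium dye load, TRHR-HEK293 cells were exposed to compound (5 min, room temperature) and challenged with TRH, 1 nM final.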

[15] = target: Thyrotropin-releasing hormone receptor (Homo sapiens) (UniProt P34981); experiment: qHTS assay to identify small molecule agonists of the thyrotropin-releasing hormone receptor (TRHR) signaling pathway (AID 1346891); also: series mostly up to about 58 µM
Procedure, shortened: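 HEK293 cells expressing TRHR plated 18 h at 37 C/5% CO2, calcium dye-loaded 2 h at 37 C, then compound added (agonist mode); kinetic calcium fluorescence read 3 min at 1 s intervals; 15 concentrations in triplicate.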

[16] = qHTS assay to identify small molecule agonists or antagonists of the thyroid stimulating hormone receptor (TSHR) signaling pathway - wild type cell line counter screen (AID 1259384)
Procedure, shortened: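 Wild-type HEK293 cells were plated 18 h at 37 C/5% CO2, pin-dosed with compound plus Ro20-1724 medium, held 30 min at room temperature, then given cAMP-d2 and anti-cAMP-cryptate; fluorescence was read after 1 h. Fifteen concentrations, triplicate.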

[17] = target: Progesterone receptor (Homo sapiens) (UniProt P06401); experiment: qHTS assay to identify small molecule antagonists of the progesterone receptor (PR) signaling pathway (AID 1346795; active = well fitted inhibition curve with a large enough effect in the signal ratio in the repeat runs, not every such curve was filed as active; the % refers to the signal ratio; also: potency is read from the fitted curve at half-maximal effect)
Procedure, shortened: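 PR-UAS-bla HEK293T cells with beta-lactamase reporter under UAS control, in 2% charcoal-stripped FBS, treated with compounds plus 1 nM promegestone (R5020, final) for 16 hr at 37C. Read-out: FRET beta-lactamase substrate fluorescence after 2 hr at room temperature.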

[18] = qHTS assay to identify small molecule antagonists of the progesterone receptor (PR) signaling pathway - cell viability counter screen (AID 1346798; active = well fitted curve in the direction sought with a large enough effect in the repeat runs; an effect the other way counts as inactive or inconclusive; also: series mostly up to about 92 µM; nearly all actives have a fitted effect of over 50% in size)
Procedure, shortened: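 PR-UAS-bla HEK293T cells, 3,000/well in 2% charcoal-stripped FBS medium, dosed with compounds plus R5020 agonist and incubated 16 h at 37C. Viability then measured in the same wells by CellTiter-Glo luminescence after 30 min at RT.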

[19] = qHTS assay to identify small molecule agonists of the progesterone receptor (PR) signaling pathway - cell viability counter screen (AID 1346799); also: nearly all actives have a fitted effect of over 45% in size; also: potency is read from the fitted curve at half-maximal effect
Procedure, shortened: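 Counter screen in the PR-UAS-bla HEK293T wells (2% charcoal-stripped FBS, 16 h compound exposure at 37 C) after the bla read. CellTiter-Glo added, 30 min at room temperature, luminescence read as cell viability.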

[20] = target: Thyrotropin receptor (Homo sapiens) (UniProt P16473); experiment: qHTS assay to identify small molecule antagonists of the thyroid stimulating hormone receptor (TSHR) signaling pathway (AID 1259385); also: nearly all actives have a fitted effect of over 20% in size
Chain of Thyrotropin receptor (Homo sapiens) (P16473 whole entry, looked up): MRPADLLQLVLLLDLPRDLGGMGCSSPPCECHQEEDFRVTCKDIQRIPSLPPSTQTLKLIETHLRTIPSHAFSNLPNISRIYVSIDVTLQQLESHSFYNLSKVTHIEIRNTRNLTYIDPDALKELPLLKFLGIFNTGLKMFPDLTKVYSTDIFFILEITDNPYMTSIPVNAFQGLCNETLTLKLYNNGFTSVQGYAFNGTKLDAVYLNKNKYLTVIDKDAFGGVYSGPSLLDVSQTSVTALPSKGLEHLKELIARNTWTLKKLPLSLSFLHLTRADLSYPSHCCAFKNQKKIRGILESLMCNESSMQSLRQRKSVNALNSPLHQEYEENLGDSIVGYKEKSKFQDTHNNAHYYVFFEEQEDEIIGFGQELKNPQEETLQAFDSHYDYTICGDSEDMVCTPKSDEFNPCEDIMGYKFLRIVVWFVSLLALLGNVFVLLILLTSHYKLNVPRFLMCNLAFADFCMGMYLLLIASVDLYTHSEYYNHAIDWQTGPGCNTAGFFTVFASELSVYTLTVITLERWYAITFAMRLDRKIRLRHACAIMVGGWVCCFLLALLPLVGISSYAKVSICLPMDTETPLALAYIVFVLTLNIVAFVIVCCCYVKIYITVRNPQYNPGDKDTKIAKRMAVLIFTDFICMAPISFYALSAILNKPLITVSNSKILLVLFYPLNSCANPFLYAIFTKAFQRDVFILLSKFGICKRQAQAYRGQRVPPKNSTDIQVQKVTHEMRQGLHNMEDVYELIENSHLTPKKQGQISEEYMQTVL
Procedure, shortened: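 TSHR-HEK293 cells were plated and held 18 h at 37C/5% CO2, then given compound plus Ro20-1724 and stimulated with TSH at 1.5 ng/mL final. After 30 min at room temperature, cAMP was detected with cAMP-d2/anti-cAMP-cryptate (1 h) by fluorescence.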

Compound	Potency [1]	outcome [2]	Potency [3]	Potency [4]	Potency [5]	Potency [6]	Potency [7]	Potency [8]	Potency [9]	Potency [10]	Potency [11]	Potency [12]	outcome [13]	Potency [14]	Potency [15]	Potency [16]	Potency [17]	Potency [18]	Potency [19]	Potency [20]
Cc1c2oc3c(C)ccc(C(=O)N[C@@H]4C(=O)N[C@H](C(C)C)C(=O)N5CCC[C@H]5C(=O)N(C)CC(=O)N(C)[C@@H](C(C)C)C(=O)O[C@@H]4C)c3nc-2c(C(=O)N[C@@H]2C(=O)N[C@H](C(C)C)C(=O)N3CCC[C@H]3C(=O)N(C)CC(=O)N(C)[C@@H](C(C)C)C(=O)O[C@@H]2C)c(N)c1=O (I: T[dV]P[Sar][NMeV] / II: T[dV]P[Sar][NMeV]; ester I:1-I:C, II:1-II:C; linker I:N-II:N via Actinocin(9to1))	2.1 nM (active)	inactive	0.0266 µM (active)	10.6 µM (active)	inactive	inactive	inactive	inactive	26.6 µM (active) and 10.6 µM (active)	inactive	inactive	inactive	inactive	inactive	inactive					
Nc1nc(=S)c2[nH]cnc2[nH]1	842 nM (active) and 545 nM (active) and 596 nM (active)	inactive	inactive	inactive	3.06 µM (active) and 2.98 µM (active)	inactive		inactive	inactive	inactive	inactive			inactive	inactive	inactive	inactive	inactive	4.73 µM (active)	
CC1COC(=O)O1 (stereo unspecified)	inactive	inactive	inactive	inactive	inactive	inactive	inactive	inactive	inactive	inactive	inactive	inactive	inactive	inactive	inactive	inactive	inactive	inactive	inactive	inactive
Clc1ccc2c(c1)C(N1CCNCC1)=Nc1ccccc1O2	inactive	inactive	inactive	61.1 µM (active) and 29.8 µM (active)	30.6 µM (active) and 23.7 µM (active)		inactive	inactive	inactive		inactive		inactive	inactive	inactive	inactive	5.45 µM (active) and inactive	inactive	inactive	inactive
CO[Si](OC)(OC)c1ccccc1	inactive	inactive	inactive	inactive	inactive		inactive	inactive	inactive	inactive	inactive		inactive	inactive	inactive	inactive		inactive	inactive	inactive
Cc1scc2c1N(C(=O)CN1CCN(C)CC1)c1ccccc1NC2=O	inactive	inactive	inactive	inactive	inactive		inactive	inactive	inactive	inactive	inactive	inactive		inactive	inactive	inactive	inactive	inactive	inactive	inactive
CC(=O)Nc1ccc(C(=O)CCl)cc1	inactive and 30.6 µM (active)	inactive	inactive	54.5 µM (active)	inactive	inactive	inactive		inactive	inactive	inactive		inactive	inactive	inactive	inactive	inactive	inactive	inactive	inactive
O=C1NCC2(CCN(CCc3ccccc3)CC2)O1	inactive	inactive	inactive	inactive	inactive		inactive	inactive	inactive	inactive	inactive	inactive	inactive	inactive	inactive	inactive	inactive	inactive	inactive	
COc1ccc(Cc2cnc(N)nc2N)cc1OC	inactive	inactive	inactive	inactive	inactive	inactive	inactive	inactive	inactive	inactive	inactive		inactive	inactive	inactive	inactive	inactive	inactive	inactive	inactive
COC(=O)c1cccc(C(=O)OC)c1	inactive	inactive	inactive	inactive	inactive	inactive	inactive	inactive	inactive	inactive	inactive		inactive	inactive	inactive			inactive	inactive	
O=Nc1ccc(Nc2ccccc2)cc1	1.38 µM (active) and 2.43 µM (active)	inactive	68.6 µM (active)	54.8 µM (active) and 54.5 µM (active)	61.4 µM (active) and 48.6 µM (active)	inactive	61.4 µM (active)	inactive	inactive		inactive		inactive	inactive	inactive					
CCOC(=O)C(C)C(C)=O (stereo unspecified)	inactive	inactive	inactive	inactive	inactive		inactive		inactive	inactive	inactive	inactive	inactive	inactive	inactive	inactive	inactive	inactive	inactive	
CC(=O)OCCOCCOCCOC(C)=O	inactive	inactive	inactive	inactive	inactive		inactive	inactive	inactive	inactive	inactive	inactive	inactive	inactive	inactive			inactive	inactive	inactive
C=C(C)C(=O)O	inactive	inactive	inactive	inactive	inactive		inactive	inactive	inactive		inactive	inactive	inactive	inactive	inactive			inactive	inactive	
